Rab9 promoter act = activators of Rab9 promoter; Huh7 Rab9 promoter-luciferase reporter, luminescence, 24 h; Potency, µM (top dose mostly 9.22 µM), usual class: activators; 320,000 tested, 2.8% active; further: nearly all actives have a fitted effect of over 60% in size
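Rab9 promoter-driven luciferase in stably transfected Huh7 cells; 1500 cells/well rested 2 h, exposed to compound in DMSO for 24 h at 37 °C, 5% CO2. Luminescence read 10 min after adding luciferase reagent at ambient temperature.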
SMN2 splice enh = enhancers of SMN2 splice variant expression. HEK293 SMN2-luciferase splicing reporter, luminescence, 30-36 h. Potency, µM (series often up to 46.1 µM), actives largely listed as activators. 210,000 tested, 2.8% active. AID 1458; further: nearly all actives have a fitted effect of over 55% in size
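qHTS luciferase splicing reporter: luminescence rises when SMN2 exon 7 is included in transfected HEK293 cells. Compound exposure lasted 30-36 h at 37C, with 4.5 mM final sodium butyrate as control, followed by a ONE-Glo read.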
FLuc counter = firefly luciferase modulation, counter-screen for miR-21 project | purified FLuc, Km substrates, luminescence inhibition | Potency, µM (series often up to 57.5 µM), actives largely listed as inhibitors | AID 588342 | P08659 | 360,000 tested, 6.9% active; further: nearly all actives have a fitted effect of over 55% in size
Target sequence (P08659 whole entry, looked up): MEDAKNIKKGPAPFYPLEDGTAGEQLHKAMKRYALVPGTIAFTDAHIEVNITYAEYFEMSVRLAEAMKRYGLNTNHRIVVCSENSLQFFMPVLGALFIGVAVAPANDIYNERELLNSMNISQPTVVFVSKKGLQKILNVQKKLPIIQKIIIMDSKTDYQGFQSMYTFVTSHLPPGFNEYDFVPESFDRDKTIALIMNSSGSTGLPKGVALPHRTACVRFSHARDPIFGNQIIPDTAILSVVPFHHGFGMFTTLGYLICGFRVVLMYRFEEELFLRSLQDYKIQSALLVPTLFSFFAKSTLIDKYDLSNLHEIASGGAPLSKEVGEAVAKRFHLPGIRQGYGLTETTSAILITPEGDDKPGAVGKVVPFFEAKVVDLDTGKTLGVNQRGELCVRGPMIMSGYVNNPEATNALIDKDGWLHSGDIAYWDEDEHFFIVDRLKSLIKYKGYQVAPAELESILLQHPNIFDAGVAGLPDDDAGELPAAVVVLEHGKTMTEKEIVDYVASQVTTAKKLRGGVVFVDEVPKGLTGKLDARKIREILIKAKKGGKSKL
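Purified P. pyralis luciferase (10nM final) with 10uM D-luciferin and 10uM ATP (Km levels) in 50mM Tris acetate pH 7.5, 10mM Mg acetate, 0.01% Tween-20, 0.05% BSA; qHTS 6-point titration, ~60 µM downward; luminescence read.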
ELG1 genotoxic = inducers of genotoxicity in HEK293T ELG1-luciferase cells | HEK293T ELG1-luciferase reporter, luminescence, 16 h | 330,000 tested, 1.3% active | Potency, µM (top dose mostly 46 µM), hits mostly activators; further: nearly all actives have a fitted effect of over 60% in size
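ELG1-luciferase HEK293T cells, 2,000/well; compound pinned in; 16 hr, 37 °C, 5% CO2; ONE-Glo, 30 min RT; luminescence on CCD imager.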
NPC1 prom act = activators of NPC1 promoter | Huh7 NPC1 promoter luciferase reporter, 24 h | Potency, µM (doses to about 9.22 µM), usual class: activators | 320,000 tested, 2.4% active; further: nearly all actives have a fitted effect of over 60% in size
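Stable NPC1-promoter luciferase Huh7 line; cpd (DMSO) 24 h, 37 °C, 5% CO2; Amplite luciferase reagent 10 min RT; luminescence readout. qHTS format.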
Of the large screens only hits and unclear results are named; the others gave an inactive call. Rows were chosen to be rich in hits. Some 7.4% of all compounds tested hit in one or more screens of this group. The call rests on the fitted dose curve; in most records, active means well fitted curve in the direction sought with a large enough effect; inconclusive means small, poorly fitted or top-dose-only effect, or another doubt; inactive means no such curve, though single readings can be large; an effect the other way counts as inactive or inconclusive.

C(=N\c1nc2ccccc2[nH]1)/c1cccs1	FLuc counter 1.07µM
CC(=O)Nc1ccc(OCc2cnc(Cl)s2)cc1	none
COc1cccc(CNC(=O)CN2C(=O)COc3ccc(S(=O)(=O)Nc4ccccc4)cc32)c1	none (no result: Rab9 promoter act, SMN2 splice enh, ELG1 genotoxic, NPC1 prom act)
Cc1ccc(-c2nnc(SCC(=O)N/N=C/c3c(C)nn(-c4ccccc4)c3C)n2-c2ccccc2)cc1	none
COc1ccc(C(=O)Nc2ccc3nc(SCc4ccc(C)cc4)sc3c2)cc1	none (no result: Rab9 promoter act, SMN2 splice enh, ELG1 genotoxic, NPC1 prom act)
CCc1cccc(NC(=O)Cn2c(-c3ccc(F)cc3)cc(C(C)=O)c2C)c1	none (no result: Rab9 promoter act, SMN2 splice enh, ELG1 genotoxic, NPC1 prom act)
O=c1c(CCc2ccccc2)nc2cnc(Nc3ccccc3)nc2n1Cc1cccs1	none (no result: Rab9 promoter act, FLuc counter, ELG1 genotoxic, NPC1 prom act)
Cc1ccc([N+](=O)[O-])c(N)c1	none (no result: Rab9 promoter act, FLuc counter, ELG1 genotoxic, NPC1 prom act)
O=C1CCC/C1=C/Nc1ccc2c(c1)OCO2	Rab9 promoter act inconclusive, SMN2 splice enh inconclusive, FLuc counter 16.9µM
C(=N\c1nc2ccccc2n1Cc1ccccc1)/c1cccs1	FLuc counter 13.5µM
CC(c1ccco1)N(C(=O)COc1ccc(Cl)cc1Cl)c1ccccn1 (stereo not drawn)	Rab9 promoter act inconclusive, FLuc counter 4.26µM, ELG1 genotoxic 2.31µM
Cc1nc(C)c(-c2csc(Nc3ccc(F)cc3)n2)s1	Rab9 promoter act inconclusive, FLuc counter inconclusive
Cn1cnnc1SCC(=O)Nc1cc(C(=O)O)cc(C(=O)O)c1	none (no result: Rab9 promoter act, SMN2 splice enh, ELG1 genotoxic, NPC1 prom act)
Cc1csc(NC(=O)c2ccc3c(=O)n4c(nc3c2)CCCCC4)n1	Rab9 promoter act 1.1µM, FLuc counter 8.5µM, NPC1 prom act 3.5µM (no result: SMN2 splice enh)
Cc1ccc(NC(=O)Nc2nnc(-c3ccccc3F)s2)cc1	Rab9 promoter act inconclusive, NPC1 prom act inconclusive (no result: SMN2 splice enh)
Cc1cccc(/C=C/C(=O)c2ccc(NC3=NCCCS3)cc2)c1	FLuc counter 13µM, ELG1 genotoxic inconclusive
COc1ccc(CNC(=O)CCCc2nnc3n(CCC(C)C)c(=O)c4sccc4n23)cc1	none (no result: Rab9 promoter act, SMN2 splice enh, ELG1 genotoxic, NPC1 prom act)
OCC1CCCN(C(=S)NCCc2ccccc2)C1 (stereo not drawn)	Rab9 promoter act inconclusive, SMN2 splice enh inconclusive, FLuc counter 16.9µM, ELG1 genotoxic inconclusive, NPC1 prom act 3.16µM
CC(=O)Nc1ccc(C23CC4CC(CC(C4)C2)C3)cc1	FLuc counter 15µM, NPC1 prom act inconclusive (no result: SMN2 splice enh)
Cc1cccc2sc(NC(=O)c3ccc(Cl)s3)nc12	FLuc counter inconclusive
CC(C)NC(=S)N/N=C1\CCCc2ccccc21	none
CCCN(C(=O)c1coc(=O)c2ccccc12)c1ccccc1C	none (no result: Rab9 promoter act, ELG1 genotoxic, NPC1 prom act)
c1ccc(-c2nn[nH]n2)cc1	none (no result: SMN2 splice enh)
Cc1ccc2occ(CC(=O)N(Cc3ccc(Cl)cc3)Cc3ccco3)c2c1	FLuc counter inconclusive (no result: Rab9 promoter act, ELG1 genotoxic, NPC1 prom act)
O=C(CSc1nnc(Nc2ccccc2)s1)Nc1cccc(S(=O)(=O)N2CCCCC2)c1	FLuc counter 12µM
Cc1ccsc1C(=O)Nc1ccc(OCc2ccccc2)cc1	Rab9 promoter act 1.12µM, FLuc counter 1.51µM, ELG1 genotoxic inconclusive, NPC1 prom act 1.58µM (no result: SMN2 splice enh)
COC(=O)c1ccc(OCc2cc(=O)n3ccsc3n2)cc1	Rab9 promoter act inconclusive, SMN2 splice enh 14µM, FLuc counter inconclusive, NPC1 prom act inconclusive
O=C(/C=C/c1ccc(Cl)cc1Cl)Nc1cccc(S(=O)(=O)NC2=NCCCCC2)c1	FLuc counter 2.4µM
O=C(Nc1nnc(-c2ccccc2F)s1)c1cccnc1	Rab9 promoter act 2µM, SMN2 splice enh inconclusive, FLuc counter 9.53µM, ELG1 genotoxic inconclusive, NPC1 prom act 2.24µM
Cc1ccc2nc(NC(=S)NC(=O)c3ccc(OC(C)C)cc3)sc2c1	FLuc counter inconclusive
Cc1cc(SCC(=O)NCc2ccc(Cl)cc2)nc(=O)[nH]1	none (no result: Rab9 promoter act, SMN2 splice enh, ELG1 genotoxic, NPC1 prom act)
O=C(N/N=C1\CCCc2ccccc21)c1ccc([N+](=O)[O-])cc1	Rab9 promoter act 3.55µM, SMN2 splice enh 14.1µM, FLuc counter 6.01µM, ELG1 genotoxic inconclusive, NPC1 prom act inconclusive
Nc1nc(Nc2ccc(Cl)cc2Cl)nc(C(F)(F)F)n1	Rab9 promoter act inconclusive, SMN2 splice enh inconclusive, FLuc counter inconclusive, ELG1 genotoxic 18µM, NPC1 prom act inconclusive
Cc1ccc(C(=O)Nc2nc3ccccc3s2)s1	Rab9 promoter act 0.398µM, FLuc counter 0.536µM, ELG1 genotoxic inconclusive, NPC1 prom act 0.631µM
O=C(CNC(=O)c1ccccc1)OCc1cc(=O)n2nc(C3CC3)sc2n1	none (no result: Rab9 promoter act, SMN2 splice enh, ELG1 genotoxic, NPC1 prom act)
COc1cccc(NC(=O)CCC(=O)Nc2ccc3nc(N4CCOCC4)cc(C)c3c2)c1	Rab9 promoter act 2.5µM, FLuc counter 6µM, NPC1 prom act inconclusive (no result: SMN2 splice enh)
Cc1ccc2nc(NC(=O)c3cccs3)sc2c1	Rab9 promoter act inconclusive, SMN2 splice enh 2.51µM, FLuc counter 0.477µM, ELG1 genotoxic 0.259µM, NPC1 prom act 0.501µM
CC(C)(C)c1ccc(C2=NC(=O)C(CC(=O)O)S2)cc1 (stereo not drawn)	FLuc counter 1.7µM (no result: SMN2 splice enh)
